TDP1 cell noCPT: qHTS for Inhibitors of human tyrosyl-DNA phosphodiesterase 1 (TDP1): qHTS in cells in absence of CPT; 420,000 tested, 15% active; Potency, µM (titrated, usually from 46.2 µM), without a hit: top-dose activity change, negative = growth inhibition, actives largely listed as inhibitors; DT40 Tdp1-/- hTDP1 cells, no CPT, ATP luminescence, 48 h; AID 686978, 2013; further: potency means the concentration at half of the fitted maximal effect; nearly all actives have a fitted effect of over 55% in size
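Chicken DT40 Tdp1-/- cells complemented with human TDP1, screened without camptothecin (DMSO vehicle only), 400 cells/well. Compounds pin-transferred, cells incubated at 37 °C for at least 48 hr. Growth read as ATP-dependent luminescence (CellTiter-Glo, 30 min at RT).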
DT40 TDP1 CPT: qHTS for Inhibitors of human tyrosyl-DNA phosphodiesterase 1 (TDP1): qHTS in cells in presence of CPT | Potency, µM (highest dose often 46.2 µM), for inactives: top-dose activity change, negative = growth inhibition, hits mostly inhibitors | AID 686979, 2013 | chicken DT40 Tdp1-/-;hTDP1 cells + 20 nM CPT, ATP luminescence, 48 h | 420,000 tested, 12% active; further: potency means the concentration at half of the fitted maximal effect; nearly all actives have a fitted effect of over 55% in size
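Chicken DT40 Tdp1-/- cells stably complemented with human TDP1 were seeded at 400 cells/well in medium containing 20 nM camptothecin, exposed to pin-transferred compounds, and grown at 37 °C for at least 48 hr. Viability was read as ATP luminescence.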
HT1080 IDH1KD tx: qHTS for induction of synthetic lethality in tumor cells producing 2HG: qHTS for the HT-1080-IDH1KD cell line. 360,000 tested, 2% active. HT-1080 IDH1 knockdown viability, ATP luminescence, 48 h. Potency, µM (doses to about 46.1 µM), for inactives: at the highest dose activity, negative = toxicity, actives largely listed as cytotoxic;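 further: potency means the concentration at half of the fitted maximal effect; 0% = DMSO wells and -100% = cell-free medium wells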
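Luminescent ATP read-out (CellTiter-Glo, 10 min at room temperature) after 48 h compound exposure at 37 °C gave viability of IDH1-knockdown HT-1080 cells. Activity was normalised to DMSO and cell-free wells, then fitted as concentration-response curves.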
IL1B secr inh: qHTS for Inhibitors of Inflammasome Signaling: IL-1-beta AlphaLISA Primary Screen; THP-1 LPS/ATP IL-1B secretion, AlphaLISA, 16 h; stronger effect = lower value; activity change, % at 57.5 µM; 360,000 tested, 4.7% active; in the data active means activity change below about -50%; inconclusive means mostly about -30% to -49%
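Secreted IL-1B measured by AlphaLISA bead assay after 16 h compound exposure of THP-1 cells; compounds (final up to 57.5 uM) added 1 h before LPS (250 ng/mL) and ATP (1.25 mM) stimulation; lower signal means less secretion.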
HT1080-NT tox: qHTS for induction of synthetic lethality in tumor cells producing 2HG: qHTS for the HT-1080-NT fibrosarcoma cell line; Potency, µM (series often up to 46.1 µM), without a hit: at the top dose activity, negative = less viability, usual class: cytotoxic; HT-1080-NT fibrosarcoma viability, CellTiter-Glo ATP luminescence, 48 h; AID 686970, 2013; 360,000 tested, 1.6% active;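 further: NT is the 2HG producing partner of a matched IDH1 knockdown line; potency means the concentration at half of the fitted maximal effect; 0% = DMSO-treated cells and -100% = media-only wells without cells; nearly all actives have a fitted effect of over 55% in size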
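Luminescent CellTiter-Glo readout after 48 hours of compound exposure at 37 degrees C defined viability of HT-1080-NT cells. Activity was normalized to DMSO wells and cell-free media wells; concentration-response curves were fitted and assigned curve classes.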
* hit, by the source's call; ? = inconclusive; nt = not tested or not shown; ! = repeats disagree; [ ] = dose if it differs, or a comment. Hits are enriched below; roughly 19% of the tested compounds scored in any of these assays. Unless noted, the call rests on the fitted dose curve; in most records, active means well fitted curve in the direction sought with a large enough effect; inconclusive means small, poorly fitted or top-dose-only effect, or another doubt; inactive means no such curve, though single readings can be large; an effect the other way counts as inactive or inconclusive. Unless noted, on the % scale 0 is the no-effect control and ±100 the full control effect.

SMILES | TDP1 cell noCPT | DT40 TDP1 CPT | HT1080 IDH1KD tx | IL1B secr inh | HT1080-NT tox
COc1cc(NC(=O)C2(C)CCCN2C(=O)C(C)C)cc(OC)c1OC (stereo unspecified) | 13% | 8% | 24% | 18 | 19%
CCCCC(=O)Nc1c(C(=O)N2CCN(c3ccccc3)CC2)oc2ccccc12 | 9.2µM* | 15µM* | nt | nt | nt
CNC(=O)C(C#N)(Cc1cc(C(C)=O)ccc1OC)Cc1cc(C(C)=O)ccc1OC | 3% | 3% | -7% | 10 | -5%
Cc1cc(C)n2c(Br)c(CSc3nc4ccccc4s3)nc2n1 | 18µM* | -26% | -1% | -5 | 1%
COc1cc2nc(N3CCOCC3)nc(NC(C)C)c2cc1OC | ? | ? | 15% | nt | -2%
Cn1c(=O)c2c(nc(Br)n2CCc2ccccc2)n(C)c1=O | ? | ? | 1%[9.24 µM] | -2 | -5%
Cc1ccc(NC(=O)CCNS(=O)(=O)c2ccc(Br)cc2)cc1S(=O)(=O)N1CCOCC1 | -25% | -24% | -1% | -9 | 5%
COc1ccc(-c2cc(-c3nnc(COC(=O)C4CC4)o3)c3ccccc3n2)cc1OC | 9.2µM* | ? | 1% | 10 | -10%
CCOC(=O)c1c(C)[nH]c(C(=O)COC(=O)c2[nH]c(C)c(C(C)=O)c2C)c1C | 5.2µM* | 4.6µM* | -3% | 25 | 5%
CCN1CCN(c2ccc(NC(=O)COc3ccccc3Cl)cc2)CC1 | 18µM* | ? | -8% | -17 | -8%
CN(c1ccc(OCC(=O)Nc2ccc(S(N)(=O)=O)cc2)cc1)S(=O)(=O)c1ccc(F)cc1 | ? | ? | -2% | 20 | -4%
COc1ccc(C(O)Cn2c(=N)n(CCCN(C)C)c3ccccc32)cc1 (stereo unspecified) | ? | ? | -1% | -28 | -12%
COc1cccc(N2CCN(C(=O)c3cc4c(=O)n(Cc5ccco5)ccc4nc3C)CC2)c1 | 16µM* | 16µM* | nt | nt | nt
CCN(C(=O)COC(=O)c1ccccc1Oc1ccccc1)c1c(N)n(Cc2ccccc2)c(=O)[nH]c1=O | -16% | 0% | -3% | -3 | 2%
COc1ccc(N2C3=[N+](CCCC3)CC2(C)O)cc1 (stereo unspecified) | 3.7µM* | 4.1µM* | -39% | 6 | 0%[9.24 µM]
COc1cc(-c2nnc(SCCOc3ccccc3)o2)cc(OC)c1OC | 16µM* | ? | nt | nt | nt
Cc1ccc(C(c2nnnn2C2CCCCC2)N2CCN3CCCC3C2)cc1 (stereo unspecified) | -25% | ? | -6% | -15 | 10%
Cc1ccc(CC(=S)N2CCOCC2)cc1 | -20% | -1% | 23% | 17 | 16%
COc1ccc(N2CCN(C(=O)CCn3c(=O)c4cccn4c4cccnc43)CC2)cc1 | -21% | -15% | nt | nt | nt
CCOC(=O)[C@H](CS)NCCN[C@@H](CS)C(=O)OCC | -7% | 2% | nt | nt | nt
Cc1cc(Cl)ccc1OCC(O)CNCCc1ccc(S(N)(=O)=O)cc1 (stereo unspecified) | 15µM* | ? | -12% | -5 | -11%
O=C(Nc1cc(Cl)ccn1)C1(c2ccccc2)CC1(Cl)Cl (stereo unspecified) | ? | -21% | -22% | -20 | -2%
COc1ccc(NS(=O)(=O)c2ccc(NC(=S)NCC3CCCO3)cc2)cc1 (stereo unspecified) | ? | 15µM* | -17% | 48 | -5%
O=S(=O)(NCc1cccnc1)c1ccc2ccccc2c1 | 21µM* | ? | -6% | 0 | -11%
CC1CCN(C(=O)c2c(NC(=O)c3ccccc3F)sc3c2CCC(C(C)(C)C)C3)CC1 (stereo unspecified) | 3% | -7% | nt | nt | nt
SMILES | TDP1 cell noCPT | DT40 TDP1 CPT | HT1080 IDH1KD tx | IL1B secr inh | HT1080-NT tox
COC(=O)[C@]1(Cc2ccccc2)N[C@H](CN(C)C(=O)c2ccc(C)cc2)[C@@H]2C(=O)N(Cc3ccccc3)C(=O)[C@@H]21 | 18µM* | ? | 0% | -2 | 5%
O=C(Nc1cccc2ncccc12)c1ccc(Br)c([N+](=O)[O-])c1 | ? | ? | -13% | -108* | -16%
CC(C)(C)C(=O)COC(=O)C1=NN(c2ccccc2)C(=O)CC1 | -3% | 0% | 11% | 13 | 1%
Cc1cc(NCCCN)nc(-c2ccccc2O)n1 | ? | ? | -17% | -62* | -21%
CCOC(=O)c1ccc(NC(=O)Nc2ccon2)cc1 | 0.018µM* | 0.0073µM* | 0.92µM* | 82 | 0.58µM*
COc1ccc(CN(C)Cc2nc(Cc3cccc(F)c3)no2)c2cccnc12 | 2.9µM* | 12µM* | -26% | 1 | -7%
COc1ccc(C(=O)C(=NNc2ccccc2)c2ccc(OC)cc2)cc1 | ? | ? | -6% | -55* | 9%
O=c1c2cc(F)ccc2sn1-c1ccccc1 | 2.1µM* | 1.8µM* | ? | -2 | ?
Nc1ccc2c(c1)C(=O)c1ccc(N)cc1-2 | -22% | 3% | 2% | -76* | -2%
FC(F)(F)c1cc(-c2cccs2)n[nH]1 | -6% | -23% | 4% | 22 | 0%
O=C(NNC(=S)NCc1ccco1)c1ccc(S(=O)(=O)N2CCOCC2)cc1 | 1% | 1% | 8% | 12 | 4%
O=C(NCC(c1ccc2c(c1)OCO2)N1CCN(c2ccc(F)cc2)CC1)c1cccc([N+](=O)[O-])c1 (stereo unspecified) | 6.5µM* | 6.5µM* | nt | nt | nt
CCNC(=O)c1cnc2sc(N3CCC(C)CC3)nn2c1=O | -8% | -23% | nt | nt | nt
NC(=O)c1cccn1-c1ncc(C(F)(F)F)cc1Cl | -14% | -6% | 14% | 3 | 13%
Cc1ccc(CNC(=O)c2cnccn2)cc1 | -8% | -14% | 14% | 3 | 16%
CC1(C)OC(=O)C2(Cc3ccc(Cl)cc3N3CCCC32)C(=O)O1 (stereo unspecified) | ? | -9% | nt | nt | nt
NS(=O)(=O)c1ccc(NC(=O)Nc2ccc(Cl)cc2)cc1 | 16µM* | -7% | -5% | -17 | -6%
COc1cc2c(-c3cc(Br)ccc3O)nc3c(c(C)nn3-c3ccccc3)c2cc1OC | -24% | ? | nt | nt | nt
COc1cc(/C=C/C(=O)c2ccc(C)cc2)ccc1OCC#N | ? | ? | 21µM* | -114* | ?
